Measurements from the supplement of paper PMC8253809.
Values joined by “and” are separate entries in the source; they are usually repeats but may differ in a detail not shown here. Identical values can stand only once.

Key:
Experiment in all cases: growth inhibition (% activity, log2 RLU normalised to DMSO / staurosporine); higher = more growth inhibition
Details in all cases: 33 µM
DIPGX29 = test system: DIPGX29 (H3.3 K27M diffuse intrinsic pontine glioma line)
Procedure, shortened: (§1)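 The growth-inhibition value is the median over replicates. pHGG cell lines and H9-derived neural stem cells on Geltrex-coated 384-well plates received approved drugs by pin tool at a single final concentration of about 33 μM, in triplicate, for 7 days at 37 °C, 5% CO2. CellTiter-Glo luminescence was log2-transformed and normalised per plate to % activity between solvent and positive control wells.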

DIPGX37 = test system: DIPGX37 (H3.3 K27M diffuse intrinsic pontine glioma line)
Procedure, shortened: as §1

DIPGX7 = test system: DIPGX7 (H3.3 K27M diffuse intrinsic pontine glioma line)
Procedure, shortened: as §1

DIPGX9 = test system: DIPGX9 (diffuse intrinsic pontine glioma line)
Procedure, shortened: as §1

HGGX39 = test system: HGGX39 (paediatric high-grade glioma line)
Procedure, shortened: as §1

HGGX6 = test system: HGGX6 (H3.3 G34R paediatric high-grade glioma line)
Procedure, shortened: as §1

HNSC = test system: HNSC
Procedure, shortened: as §1

SUDIPGIV = test system: SUDIPGIV (diffuse intrinsic pontine glioma line)
Procedure, shortened: as §1

SUDIPGVI = test system: SUDIPGVI (diffuse intrinsic pontine glioma line)
Procedure, shortened: as §1

SUDIPGXIII = test system: SUDIPGXIII (diffuse intrinsic pontine glioma line)
Procedure, shortened: as §1

Compound | growth inhibition (DIPGX29) | growth inhibition (DIPGX37) | growth inhibition (DIPGX7) | growth inhibition (DIPGX9) | growth inhibition (HGGX39) | growth inhibition (HGGX6) | growth inhibition (HNSC) | growth inhibition (SUDIPGIV) | growth inhibition (SUDIPGVI) | growth inhibition (SUDIPGXIII)
CCOc1ccc(NC(C)=O)cc1 | 1.41% | 1.55% | 3.09% | 2.76% | 2.76% | -0.142% | 47.6% | 2.49% | -4.96% | 1.58%
CCOC(=O)C1=C(C)NC(C)=C(C(=O)OC)C1c1cccc(Cl)c1Cl (stereo not given) | 2.2% | 0.16% | 2.82% | 2.94% | 6.84% | -1.45% | 5.27% | 3.57% | 1.79% | -2.05%
C1N2CN3CN1CN(C2)C3 | 1.11% | 3.51% | 1.18% | 2.53% | 3.89% | 2.47% | 0.987% | 1.56% | 1.89% | -0.234%
CCCCN(CCCC)CCCOC(=O)c1ccc(N)cc1 | 2.46% | 2.29% | 5.01% | 2.44% | 6.95% | 5.63% | 8.9% | 1.64% | 3.72% | -1.97%
CCc1cc2c(cc1CC)CC(NC[C@H](O)c1ccc(O)c3[nH]c(=O)ccc13)C2 | -0.957% | -0.915% | 0.341% | -1.43% | 0.343% | -1.65% | 23.5% | 1.53% | -4.28% | 0.665%
CC(C[N+](C)(C)C)OC(N)=O (stereo not given) | -2.19% | 0.0509% | -1.77% | 0.0426% | -1.35% | -2.06% | -4.04% | -1.69% | -2.52% | 0.126%
C[C@@H]1CN(c2c(F)c(F)c3c(=O)c(C(=O)O)cn(C4CC4)c3c2F)C[C@H](C)N1 | -1.92% | -8.88% | -0.67% | -1.75% | 1.32% | -0.41% | 1.66% | -2.13% | -5.84% | -3.56%
O=C(NC[C@H]1CN(c2ccc(N3CCOCC3=O)cc2)C(=O)O1)c1ccc(Cl)s1 | -0.891% | 0.377% | -0.155% | -1.03% | 0.0326% | 0.545% | 0.606% | 3.01% | -0.593% | 1.19%
O=c1[nH]c(=O)n(C2CCCO2)cc1F (stereo not given) | -0.615% | 0.56% | -0.536% | -0.0713% | 1.51% | -0.669% | -0.796% | -1.49% | -0.356% | -6.49%
CN(C)CCOc1ccc(/C(=C(/CCCl)c2ccccc2)c2ccccc2)cc1 | 2.43% | 1.15% | 6.73% | 0.45% | 5.94% | 5.5% | 2.79% | 2.82% | 0.578% | -0.556%
CN(C)CCCN1c2ccccc2Sc2ccc(Cl)cc21 | -1.92% | -1.4% | 0.129% | -1.08% | 0.279% | -2.17% | 24.1% | -0.706% | -5.1% | 2.77%
C[C@H]1O[C@H](O[C@H]2[C@H](O)[C@@H](O)[C@@H](O[C@H]3[C@H](O)[C@@H](O)C(O)O[C@@H]3CO)O[C@@H]2CO)[C@H](O)[C@@H](O)[C@@H]1N[C@H]1C=C(CO)[C@@H](O)[C@H](O)[C@H]1O (stereo not given in full) | -1.13% | -1.58% | -0.631% | -1.81% | -1.75% | -0.366% | -2.81% | -2.71% | -0.59% | -0.463%
Cc1cc2c(cc1S(N)(=O)=O)S(=O)(=O)CCC2 | 0.849% | 2.86% | -0.717% | 1.06% | 0.974% | 0.857% | -0.336% | -0.262% | 2.41% | 1.65%
CN1[C@@H]2CC[C@H]1C[C@@H](OC(c1ccccc1)c1ccccc1)C2 | 4.24% | -1.03% | 6.35% | 2.77% | 6.58% | 5% | 9.97% | 2.1% | 3.58% | 0.606%
CN(C)CCC(c1ccc(Br)cc1)c1ccccn1 (stereo not given) | -0.2% | 1.72% | 0.687% | 0.118% | 1.57% | -1.76% | 4.12% | -0.116% | -0.379% | 1.63%
O=C(O)c1cc(=O)c2ccccc2o1 | -0.199% | -0.128% | 0.253% | 1.55% | 0.445% | -1.13% | -0.975% | 0.468% | 2.48% | 0.672%
CC1(C)[C@@H](OC(=O)CCC(=O)O)CC[C@]2(C)[C@H]3C(=O)C=C4[C@@H]5C[C@@](C)(C(=O)O)CC[C@]5(C)CC[C@@]4(C)[C@]3(C)CC[C@@H]12 | -0.0896% | -1.93% | -0.476% | -0.36% | 1.22% | -0.666% | 0.455% | -0.927% | 2.1% | 0.0653%
CC(NC(=O)Cc1cc(F)cc(F)c1)C(=O)NC(C(=O)OC(C)(C)C)c1ccccc1 (stereo not given) | 0.109% | -1.56% | 0.0172% | 0.631% | 1.42% | 1.3% | 1.25% | -6.22% | -0.444% | 0.458%
CC(C)C[C@H](NC(=O)[C@H](O)[C@H](N)Cc1ccccc1)C(=O)O | 1.26% | 0.0198% | 0.163% | -1% | -2.32% | 1.9% | 0.429% | -2.58% | 0.754% | 0.189%
Cn1cnc([N+](=O)[O-])c1Sc1ncnc2[nH]cnc12 | 15.9% | 9.81% | 21.6% | 13.8% | 18.2% | 18.5% | 55.8% | 32.2% | 8.24% | 17.1%

Compound | growth inhibition (DIPGX29) | growth inhibition (DIPGX37) | growth inhibition (DIPGX7) | growth inhibition (DIPGX9) | growth inhibition (HGGX39) | growth inhibition (HGGX6) | growth inhibition (HNSC) | growth inhibition (SUDIPGIV) | growth inhibition (SUDIPGVI) | growth inhibition (SUDIPGXIII)
O=C(O)CCCN1CCC(O[C@@H](c2ccc(Cl)cc2)c2ccccn2)CC1 | -0.326% | 0.504% | -0.839% | -1.86% | 0.636% | -0.646% | -1.58% | -0.161% | 0.268% | 0.355%
CN(Cc1ccc(C(C)(C)C)cc1)Cc1cccc2ccccc12 | 1.43% | 0.769% | 0.907% | 2.12% | 3.22% | 1.49% | 0.815% | 3.24% | 3.2% | 1.08%
CC(=O)N[C@@H](CS)C(=O)O | -0.541% | 1.66% | 0.31% | -0.364% | -0.994% | -2.9% | 1.29% | 0.64% | 0.65% | 0.374%
C[N+](C)(CCOc1ccccc1)Cc1ccccc1.O=C([O-])c1cc2ccccc2cc1O | -1.73% | 0.336% | -2.4% | -0.621% | -1.29% | -2.23% | -1.38% | 2.44% | 1.1% | -1.56%
CN1CCC(OC(c2ccccc2)c2ccccc2)CC1 | 1.96% | 3.9% | 1.96% | 0.713% | 4.23% | 2.61% | 2.96% | 1.77% | 3.73% | -1.75%
CN(C/C=C/C#CC(C)(C)C)Cc1cccc2ccccc12 | -0.633% and -1.72% | -0.939% and -0.818% | -1.38% and -1.19% | 0.275% and -0.829% | 1.78% and -1.01% | 0.104% and -1.17% | -0.321% and -4.36% | -0.307% and 0.598% | 1.93% and -1.67% | -1.07% and -1.51%
CC(C(=O)O)c1ccc2c(c1)CC(=O)c1ccccc1S2 (stereo not given) | 1.3% | 4.16% | 2.06% | 1.25% | 2.45% | 2.99% | 1.66% | -1.48% | 4.71% | 0.56%
CCCCOc1cc(C(=O)NCCN(CC)CC)c2ccccc2n1 | 8.77% | 4.81% | 9.69% | 3.99% | 6.11% | 5.06% | 13.1% | 2.91% | 3.16% | 1.33%
C[C@]12CC[C@@H]3c4ccc(O)cc4CC[C@H]3[C@@H]1CCC2=O | 0.142% | 1.98% | 2.55% | 1.67% | 3.84% | 0.36% | 1.29% | 1.87% | 0.844% | -0.509%
C[C@H]1NC(=O)NC1=O | -0.365% | 0.903% | -1.69% | -0.744% | -0.268% | 0.316% | -0.248% | -0.465% | 1.41% | 0.834%
O=c1oc2cc(O)ccc2s1 | 1.14% | 3.19% | 6.79% | 1.73% | 8.04% | 3.75% | 2.15% | 1.11% | 5.42% | 28.9%
Cc1onc(-c2ccccc2)c1C(=O)N[C@@H]1C(=O)N2[C@@H]1SC(C)(C)[C@@H]2C(=O)O | -1.74% | -1.12% | -1.18% | -0.122% | -0.815% | 0.0702% | -4.11% | 0.237% | 0.245% | -1.71%
C[C@H]1[C@H](NC(=O)/C(=N\OC(C)(C)C(=O)O)c2csc(N)n2)C(=O)N1S(=O)(=O)O | 1.82% | 1.51% | 2.55% | 1.75% | 2.62% | 1.95% | 1.91% | 1.35% | 3.09% | 1.38%
Cc1cnc(C(=O)NCCc2ccc(S(=O)(=O)NC(=O)NC3CCCCC3)cc2)cn1 | 0.556% | 2.29% | 1.52% | 0.701% | 1.35% | 1.61% | 0.478% | 0.461% | 1.46% | 0.0328%
O=C(O)CCCC[C@@H]1SC[C@@H]2NC(=O)N[C@@H]21 | 0.444% | 0.747% | 0.534% | 1.28% | 2.04% | 2.52% | -1.69% | 1.07% | 1.25% | 0.684%
Cc1nccn1CC1CCc2c(c3ccccc3n2C)C1=O (stereo not given) | 2.17% and 0.0485% | 1.96% and -0.656% | 5.12% and 2.92% | 1.4% and -0.3% | 4.82% and 1.34% | 1.68% and -1.02% | 3.47% and -2.09% | -0.0678% and -2.33% | 2.21% and -0.977% | -0.102% and 0.0786%
CN1CCN(C2=Nc3cc(Cl)ccc3Nc3ccccc32)CC1 | 3.8% | 0.486% | 1.02% | -2.02% | 1.24% | 0.753% | -1.26% | -0.494% | -5.31% | -1.11%
CCN[C@H]1C[C@H](C)S(=O)(=O)c2sc(S(N)(=O)=O)cc21 | 1.81% | -1.68% | 1.05% | 0.778% | 2.3% | 0.627% | 4.56% | -0.668% | 4.36% | 0.067%
Cc1c(NC(=O)c2cccnc2)c(=O)n(-c2ccccc2)n1C | 2.04% | 3.56% | 2.88% | 1.83% | 2.64% | 2.09% | 2.9% | 1.6% | 5.52% | -1.54%
Cc1ccc(NC(=O)c2ccc(CN3CCN(C)CC3)cc2)cc1Nc1nc(-c2cccnc2)cs1 | 8.55% | 4.57% | 8.77% | 6.79% | 15.1% | 9.96% | 9.74% | 7.78% | 9.06% | 2.08%
